Test results: PubChem BioAssay (Tox21)
Inconclusive results are not listed. A call without a number means that no potency is given here. A number with no mark means an inactive call. Active and inactive are the calls of the source. Calls come from the whole dose curve; as a rule, active = well fitted cell-killing curve with a large enough effect in the repeat runs; inconclusive = weak or mixed curves; inactive = no such curve, though single readings can be large or run the other way.

Experiment: qHTS assay to identify small molecule antagonists of the peroxisome proliferator-activated receptor delta (PPARd) signaling pathway - cell viability counter screen (AID 743213); note: nearly all actives have a fitted effect of over 50% in size
Conditions: PPARd-bla HEK293H viability, CellTiter-Glo luminescence, 17 h; series mostly up to 62 µM
Description: U.S. Tox21 Program National Center for Advancing Translational Sciences [NCATS] NIH Chemical Genomics Center [NCGC] U.S. Environmental Protection Agency [EPA] National Institutes of Environmental Health Sciences [NIEHS] National Toxicology Program [NTP] U.S. Food and Drug Administration [FDA] Tox21 Assay Overview: The peroxisome proliferator-activated receptors (PPARs) are lipid-activated transcription factors of the nuclear receptor superfamily with three distinct subtypes namely PPAR alpha, PPAR delta (PPARd) and PPAR gamma. All these subtypes heterodimerizes with Retinoid X receptor (RXR) and have different physiological functions. […] To identify the compounds that inhibit PPAR-delta signaling, GeneBLAzer PPAR delta UAS-bla HEK293H cell line (Invitrogen, Carlsbad, CA, USA) containing a beta-lactamase reporter gene under the control of an Upstream Activator Sequence (UAS) was used to screen the Tox21 compound library. The cytotoxicity of the Tox21 compound library against the PPARd-bla cell line was tested in parallel by measuring the cell viability using CellTiter-Glo assay (Promega, Madison, WI) in the same wells.
Tox21 Assay Protocol Summary: PPARd-bla cells were dispensed at 3000 cells/5uL/well in 1536-well black wall/clear bottom plates using a Multidrop Combi (Thermo Fisher Scientific, Waltham, MA) dispenser. After the assay plates were incubated at 37 C and 5% CO2 for 5 h, 23 nL of compounds dissolved in DMSO, positive controls or DMSO only was transferred to the assay plate by a Pintool station (Kalypsys, San Diego, CA), followed by addition of 1ul L165041 (300 nM, final concentration in the wells). The assay plates were incubated at 37 C for 17 h, and then 1 uL of LiveBLAzerTM B/G FRET substrate was added using a Bioraptr Flying Reagent Dispenser (FRD) workstation (Beckman Coulter, Indianapolis, IN, USA). The assay plates were incubated at room temperature for 2 h and fluorescence intensity was measured by an Envision plate reader (PerkinElmer, Shelton, CT). For cell viability readout that measures cytotoxicity, 3 ul/well of CellTiter-Glo reagent was added into the assay plates using a Bioraptr FRD. After 30 min incubation at room temperature, the luminescence intensity in the plates was measured using a ViewLux plate reader (PerkinElmer).
Potency is the fitted concentration of half-maximal effect.

Structure (SMILES) | Potency | viability change, negative = cytotoxic
Brc1cc(-c2ccc(Br)c(Br)c2Br)cc(Br)c1Br | inactive | 
CC(=O)Nc1ccc(N)cc1 | inactive | 
CCC(C)(O)CCC=C(C)C (stereo not given) | inactive | 
CCc1cccc(N(C)C(N)=Nc2cccc3ccccc23)c1 | inactive | 
CC(CCO)CCc1ccccc1 (stereo not given) | inactive | 
CC(=O)[C@H]1CC[C@H]2[C@@H]3C[C@H](C)C4=CC(=O)CC[C@]4(C)[C@H]3[C@@H](O)C[C@]12C | inactive | 
CC(Cl)C(Cl)Cl (stereo not given) | inactive | 
O=C(O)c1c(O)c(-c2ccccc2)nc2ccccc12 | inactive | 
CC[C@@H]([C@H](C)O)n1ncn(-c2ccc(N3CCN(c4ccc(OC[C@@H]5CO[C@@](Cn6cncn6)(c6ccc(F)cc6F)C5)cc4)CC3)cc2)c1=O | 23.7 µM (active) | 
NCC1CCCC(CN)C1 (stereo not given) | inactive | 
CCCCN(CCCC)CCCOC(=O)c1ccc(N)cc1 | inactive | 
C/C(=N/NC(=O)c1ccncc1)C(=O)O | inactive | 
CC(=O)Nc1ccccc1C | inactive | 
CCOC(=O)N1CCC(n2c(=O)[nH]c3cc(Cl)ccc32)CC1 | inactive | 
CC(C)C(OC(=O)c1ccccc1)C(C)(C)COC(=O)c1ccccc1 (stereo not given) | inactive | 
CCCCCCOC(=O)C(C)C | inactive | 
CCNC(=O)N1CCN(CCCC(c2ccc(F)cc2)c2ccc(F)cc2)CC1 | inactive | 
CC(C)CCCCCCOC(=O)CCCCC(=O)OCCCCCCC(C)C | inactive | 
Nc1nc(Cl)nc2c1ncn2[C@@H]1O[C@H](CO)[C@@H](O)[C@@H]1F | inactive | 
C[C@]12CCC(=O)C=C1C=C[C@@H]1[C@@H]2CC[C@@]2(C)[C@H]1CC[C@@]21CCC(=O)O1 | inactive | 

Structure (SMILES) | Potency | viability change, negative = cytotoxic
O=S1OCCO1 | inactive | 
CCCOCCOCCO | inactive | 
C=CC(=C)CCCC(C)(C)OC(C)=O | inactive | 
CCCC1C(CC)=CC(CC)=CN1c1ccccc1 (stereo not given) | inactive | 
CSc1ccc(Oc2ccc(S(N)(=O)=O)cc2CN(C)C)cc1C | inactive | 
CCCCC(=O)O[C@]1(C(=O)CO)CC[C@H]2[C@@H]3CCC4=CC(=O)CC[C@]4(C)[C@H]3[C@@H](O)C[C@@]21C | inactive | 
CC(C)(CCl)c1ccccc1 | inactive | 
CCOC(=O)[C@@H](C)Oc1ccc(Oc2nc3ccc(Cl)cc3o2)cc1 | inactive | 
Cc1cnc(C)c(C)n1 | inactive | 
Cc1cc2nc3ccc(=[N+](C)C)cc-3sc2cc1N | inactive | 
C/C=C(\C)C(=O)OCCC(C)CCC=C(C)C (stereo not given) | inactive | 
N#C/C(=C1/SC[C@@H](c2ccc(Cl)cc2Cl)S1)n1ccnc1 | inactive | 
O=C(O)c1ccc(CO)o1 | inactive | 
C=CCOC(=O)/C=C\C(=O)OCC=C | inactive | 
Cc1ccc(/C=N/n2c(-c3ccccc3)csc2=S)cc1 | inactive | 
Cc1cc(C(=C2C=CC(=Nc3ccc(S(=O)(=O)O)cc3S(=O)(=O)O)C=C2)c2ccc(Nc3ccc(S(=O)(=O)O)cc3)cc2)ccc1N | inactive | 
COC(=O)c1cc(S(N)(=O)=O)ccc1OC | inactive | 
Cc1nc2ccccc2s1 | inactive | 
CC1CN(c2cc3c(cc2F)c(=O)c(C(=O)O)cn3-c2ccc(F)cc2F)CCN1 (stereo not given) |  | 12.1% [at 6.26 µM]
CCn1nc(C)c2c1C(=O)NCC(c1ccc(O)cc1)=N2 | inactive | 
